Results taken from PubChem BioAssay AID504882 (Broad Institute, 2011).
Out of some 1,200 compounds screened, about 290 (24%) were called active. Inconclusive results (about 9%) are left out. The rule behind the calls is not given here. Only a sample is shown. Measured potencies and affinities stand elsewhere.

Experiment: LCL viability reduction – cell-based, plate reader, cherry-picks, set 2, cytotoxicity control, dose response (AID 504882);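 note: 0% = neutral control wells and -100% = positive control wells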
Settings: EBV lymphoblastoid cells (LCL) viability; series mostly up to 19.5 µM; activity change, negative = cytotoxicity: at the top concentration

Compound	activity change, negative = cytotoxicity
CCN(CC(=O)NCc1ccc(F)cc1)CC(=O)Nc1cc(S(=O)(=O)N(C)C)ccc1C	15% (inactive)
COc1cc(NCCCCCCN)c2ncccc2c1OC	25.1% (inactive)
CN(C)/C=C/C(=O)c1ccc2noc(-c3ccccc3)c2c1	15% (inactive)
CCc1ccc(C(=O)COC(=O)c2cccc(N3C(=O)c4c(C)nc5ccccc5c4C3=O)c2)cc1	41.6% (inactive)
O=C(Cn1nc(C(F)(F)F)c2c1CCC2)NC1CCCCC1	13.4% (inactive)
OCc1cc(C(O)CNCCCCCCOCCCCc2ccccc2)ccc1O (stereo not given)	18.7% (inactive)
Cc1cccc(NC(=O)c2cnc3ccccn3c2=O)c1	4.87% (inactive)
Cc1cccc(-n2ncc3c(N4CCOCC4)ncnc32)c1	-6.17% (inactive)
CCOCCCn1c(=S)[nH]c2ncccc2c1=O	2.14% (inactive)
Cc1ccn2c(c1)nc(=S)n2C(=O)c1ccccc1	-0.036% (inactive)
CCC(C)N1C(=O)CCC1C(=O)N1CCN(c2ccc(F)cc2)CC1 (stereo not given)	10.4% (inactive)
CNC(=O)c1[nH]cnc1C(=O)N[C@@H](CCCCNC(=O)OC(C)(C)C)C(=O)OC(C)(C)C	10.2% (inactive)
CN(C)c1ccnc2sc(C(N)=O)c(N)c12	1.46% (inactive)
O=C(Nc1ccc(F)c(F)c1)C1CCCCC1	0.732% (inactive)
O=C(C[n+]1ccccc1)N/N=C/c1ccc(O)cc1	30.2% (inactive)
Cc1cc(OCC(=O)Nc2cnn(CCCC(=O)O)c2)ccc1Cl	21.1% (inactive)
COC(=O)c1cccc2c1-c1ccccc1/C2=N/O	5.57% (inactive)
COc1ccc(S(=O)(=O)N2CCN(CC(=O)Nc3cc(OC)cc(OC)c3)CC2)cc1	13% (inactive)
Cc1cccc(S(=O)(=O)N2CCCc3ccccc32)c1	0.222% (inactive)
COc1ccc(S(=O)(=O)NNC(=O)C2Cc3c(ccc4ccccc34)O2)cc1 (stereo not given)	2.34% (inactive)
Cc1ccc(N2CCCCn3c2nc2c3c(=O)n(CC(=O)O)c(=O)n2C)cc1	13.5% (inactive)
Cc1ccc(N(Cc2cc3ccccc3[nH]c2=O)C(=O)c2ccco2)c(C)c1	13.3% (inactive)

Compound	activity change, negative = cytotoxicity
COc1ccc(S(=O)(=O)N2CCC(C(=O)NC3CC3)CC2)cc1OC	11.8% (inactive)
COc1ccc(-c2cnc(NCc3cc4c(cc3[N+](=O)[O-])OCO4)n2C)cc1	7.9% (inactive)
CNC1(C)[C@H]2CC[C@H](C2)C1(C)C (stereo not given in full)	15.2% (inactive)
Cc1ccc(S(=O)(=O)N2CCC[C@H]2C(=O)Nc2ccccc2C)cc1	2.08% (inactive)
Cc1ccc(C(=O)CSc2nnnn2C(C)C)c(C)c1	4.09% (inactive)
CN1CCc2cccc3c2C1Cc1ccc(O)c(O)c1-3 (stereo not given)	12.1% (inactive)
O=C(Nc1cc(Cl)ccc1Cl)C1Cc2ccccc2O/C1=N\O (stereo not given)	5.33% (inactive)
CC(NC(=O)CCOc1ccccc1)c1ccccc1 (stereo not given)	8.45% (inactive)
COc1cc2c(CCNC(C)=O)c[nH]c2cc1Cl	12.4% (inactive)
COCC(=O)N(C)c1nnc(-c2ccccn2)s1	26% (inactive)
CC1(C)CC(NS(=O)(=O)c2ccc(F)cc2)CC(C)(C)N1	26.8% (inactive)
COc1ccc(C(=O)C(CN2CCOCC2)c2ccccc2)cc1F (stereo not given)	-82.4% (inactive)
O=C(CC(c1ccc(F)cc1)c1ccco1)N1CCOCC1 (stereo not given)	0.708% (inactive)
O=C(Cn1cc(CNC(=O)C2CCCCC2)nn1)Nc1cc(C(F)(F)F)ccc1Cl	9.71% (inactive)
C=CC[N+](C)(C)C/C(Cl)=C(\Cl)c1ccccc1	-1.08% (inactive)
O=C1CCc2cc(OCCCCc3nnnn3C3CCCCC3)ccc2N1	10.6% (inactive)
Cc1nnc(NC(=O)CSc2nnc(Cc3cccn3C)n2CCc2ccccc2)s1	45.3% (inactive)
Cc1nnc(SCc2cnc(-c3ccc(C(C)C)cc3)s2)n1C	4.92% (inactive)
COc1ccc(/C=N/N=C/c2ccc(OC)c(OC)c2)cc1OC	20.2% (inactive)
COc1cc(/C=C2/SC(=S)N(Cc3ccccc3)C2=O)ccc1OCC(=O)O	8.06% (inactive)
CCOc1ccc(S(=O)(=O)N2CCC(C(=O)NCCc3ccc(S(N)(=O)=O)cc3)CC2)cc1	10.4% (inactive)
NC(=O)c1ccccc1N/C=C/C(=O)c1cccs1	-4.97% (inactive)

Compound	activity change, negative = cytotoxicity
O=C(N/C(=C/c1ccc(Br)cc1)C(=O)N1CCOCC1)c1ccc(Br)o1	17.4% (inactive)
O=C(Nc1ncc(Br)s1)C(Cc1ccccc1)n1cccc1 (stereo not given)	-1.84% (inactive)
CN(C)CCC(c1ccccc1)c1ccccn1 (stereo not given)	7.71% (inactive)
CCC(C)n1ncn(-c2ccc(N3CCN(c4ccc(OCC5COC(Cn6cncn6)(c6ccc(Cl)cc6Cl)O5)cc4)CC3)cc2)c1=O (stereo not given)	8.73% (inactive)
CC(=C/c1ccccc1)/C=N/n1c(-c2ccncc2)n[nH]c1=S	5.21% (inactive)
CCn1c(=O)c2c(cnn2C)c2ccccc21	-1.53% (inactive)
Cn1cccc1/C=N/n1c(-c2ccc(Cl)cc2Cl)n[nH]c1=S	13.1% (inactive)
OC(CCCN1CCCCC1)(c1ccccc1)c1ccccc1	14.8% (inactive)
COc1ccc(N2C(=O)C(Cl)=C(NCc3ccccc3)C2=O)cc1	21.9% (inactive)
COC(=O)[C@@]1(C)[C@H]2C(=O)N(Cc3ccccc3)C(=O)[C@H]2[C@H]2CN=C(SCc3ccc(Cl)cc3)N21	14.4% (inactive)
CC(C)Nc1nnc(SCC(=O)c2c(N)n(Cc3ccccc3)c(=O)n(C)c2=O)s1	-5.09% (inactive)
CCN(C(=O)c1cc(OC)c(OC)c(OC)c1)C1CCCCC1	4.8% (inactive)
COC(=O)C1=NNC(C(=O)OC)C1c1ccccc1 (stereo not given)	10.5% (inactive)
Cn1c(=O)c2c(ncn2CC(=O)Nc2cc(S(=O)(=O)N3CCCCC3)ccc2O)n(C)c1=O	22.4% (inactive)
COCCN1Cc2cccc(C(=O)N3CCN(c4cc(C)ccc4C)CC3)c2C1=O	-0.546% (inactive)
O=C(Nc1cc(C(F)(F)F)cc(C(F)(F)F)c1)Nc1cnn(-c2ccc([N+](=O)[O-])cc2)c1C(F)(F)F	-5.69% (inactive)
CCOCCCn1cnc2c3cc(F)ccc3n(C)c2c1=O	4.71% (inactive)
CCOC(=O)CCSc1nc(N2CCOCC2)c2c(c1C#N)CC(C)(C)OC2	20.7% (inactive)
COc1ccc(-c2cn3nc4c(nc3n2)CCCC4)cc1	-0.376% (inactive)
COc1cccc(C(=O)OCn2nnc3ccccc3c2=O)c1OC	17.8% (inactive)
Nc1nc(N)nc(-c2cc(Cl)ccc2Cl)n1	11.4% (inactive)
O=C(COc1ccc2ccccc2c1)NCCNC(=O)COc1ccc2ccccc2c1	13.9% (inactive)

Compound	activity change, negative = cytotoxicity
O=c1c2cnn(-c3ccccc3)c2nc(-c2cccs2)n1-c1ccc(Br)cc1	-8.44% (inactive)
CC1CC(C)CN(S(=O)(=O)c2ccc(NC(=O)CCN3C(=O)C4CC=CCC4C3=O)cc2)C1 (stereo not given)	10.9% (inactive)
COc1ccc(S(=O)(=O)NCC(c2cccnc2)N2CCN(c3ccc(F)cc3)CC2)cc1C (stereo not given)	13.6% (inactive)
Cc1nc2ncccn2c1-c1csc(Nc2ccccc2)n1	-27.8% (inactive)
CC(=O)c1sc(NC(=O)C2COc3ccccc3O2)nc1C (stereo not given)	10.2% (inactive)
O=C(COC(=O)c1cc2ccccc2cc1O)NCc1ccccc1	18% (inactive)
CCNc1nc(CN2CCOCC2)nc2sc3c(c12)CCC3	12% (inactive)
O=c1c(O)c(-c2ccc(O)c(O)c2)oc2cc(O)cc(O)c12	2.22% (inactive)
O=C(O)[C@@H]1[C@H]2C[C@H]3c4[nH]c5ccccc5c4CCN3C[C@@H]2CC[C@@H]1O	5.86% (inactive)
CC1=NN(C(N)=S)C(=O)C1N=Nc1cccc(C(=O)O)c1 (stereo not given)	22% (inactive)
Cc1ccc(C(=O)Nc2ccc3c(c2)OCCO3)c(Cl)c1	3.86% (inactive)
Cc1ccc(C)c(S(=O)(=O)N2CCN(C(=O)c3ccc(C)s3)CC2)c1	0.259% (inactive)
N#Cc1c(Nc2ccccc2)sc(C(=O)c2ccc(F)cc2)c1N	15.1% (inactive)
CNC(=S)Nc1ccc2nc(C)c(C)nc2c1	19.5% (inactive)
Oc1[nH]c2ccccc2c1N=Nc1c(F)c(F)c(Cl)c(F)c1F	8.45% (inactive)
CCn1nnc2cc(C(=O)NCCc3ccccc3F)ccc21	10.1% (inactive)
O=C(Nc1cccc(C(=O)O)c1)Nc1ccccc1Cl	9.77% (inactive)
Cc1ccc(C(=O)Nc2nnc(SCC(=O)N3CCCc4ccccc43)s2)cc1	7.65% (inactive)
CCc1ccc(/C=N/NC(=O)c2ccccn2)cc1	-13.3% (inactive)
CCC(Oc1ccccc1)C(=O)NC1CCSC1=O (stereo not given)	9.69% (inactive)
O=C(O)/C=C/c1ccc2ccccc2n1	22.6% (inactive)
CN(C)CCN(Cc1ccc(Cl)cc1)c1ccccn1	11.6% (inactive)

Compound	activity change, negative = cytotoxicity
Cc1ccc(C(=O)Nc2cccc(C(=O)O)c2)cc1S(=O)(=O)N1CCCCC1	-1.48% (inactive)
CCCCN(c1ccccc1)c1ncnc(N)c1[N+](=O)[O-]	3.49% (inactive)
O=C(N/N=C/c1cccc(O)c1)c1ccc2c(c1)OCCO2	9.59% (inactive)
O=C(NN1C(=O)C2C3C=CC(C4CC34)C2C1=O)c1cccc(Cl)c1 (stereo not given)	20% (inactive)
CC(C)(C)n1nc(-c2ccc(F)cc2)c2c(N)ncnc21	22.3% (inactive)
COc1cc(OC)cc(-c2cc3nc(C)c(CCC(=O)O)c(C)n3n2)c1	8.49% (inactive)
CN(C)CC(C)(C)CNS(=O)(=O)c1ccc(OC(F)(F)F)cc1	15.3% (inactive)
COc1cccc(C2=CC(=O)C[C@H](c3ccc4c(c3)OCO4)C2)c1	4.25% (inactive)
COC(=O)CN(c1ccccc1F)S(=O)(=O)c1ccc(C)cc1	-3.06% (inactive)
CCCCCCNC(=O)O[C@]12C[C@@H](C(=O)OC)[C@@H](C(=O)OC)C[C@@]1(O)CN(S(=O)(=O)c1ccc(C)cc1)C2	12.3% (inactive)
CN(CCNC(=O)C1CCN(S(=O)(=O)N2CCOCC2)CC1)CCc1ccccc1	6.51% (inactive)
O=c1c2cnn(-c3ccccc3)c2nc(-c2cccs2)n1-c1ccc(Cl)cc1	-2.24% (inactive)
NNC(=O)c1cccc(COc2ccc3c(c2)CCC3)c1	2.55% (inactive)
S=c1[nH]nc(C2CCCCC2)n1/N=C/c1ccncc1	-5.82% (inactive)
N#CC1=C(N)C(C#N)(C#N)C(c2cccnc2)C2CC(c3ccccc3)CC=C12 (stereo not given)	-16.7% (inactive)
COc1cc(CC(=O)N(c2ccccc2)c2nc(C)cs2)cc(OC)c1OC	-0.151% (inactive)
O=C(CN1C(=O)c2ccccc2S1(=O)=O)Nc1ncc(Cl)cc1Cl	6.69% (inactive)
Cc1ccc(-n2c(=O)c3c(c4cc(C)ccc4n3C)n(CC(=O)NCC3CCCO3)c2=O)cc1 (stereo not given)	6.18% (inactive)
COc1ccc(C)cc1S(=O)(=O)N(CC(=O)Nc1cc([N+](=O)[O-])ccc1C)c1ccc(C)c(C)c1	4.1% (inactive)
O=C(c1sc2cc([N+](=O)[O-])ccc2c1Cl)N1CCOCC1	14.3% (inactive)
Cc1cc(=O)[nH]c(N/N=C/c2ccc(C)o2)n1	29.3% (inactive)
Cc1cc(N=Cc2c(O)ccc3cc(Br)ccc23)no1	18.9% (inactive)
